Bioassay records (PubChem BioAssay)
HT1080NT lethal = kills 2HG-producing HT-1080-NT fibrosarcoma cells; hit rate 1.6% among 360,000; Potency, µM (titrated, usually from 46.1 µM), most hits filed as cytotoxic; HT-1080-NT fibrosarcoma viability, CellTiter-Glo ATP luminescence, 48 h;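 note: NT is the 2HG producing partner of a matched IDH1 knockdown line; nearly all actives have a fitted effect of over 55% in size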
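Compounds were tested in concentration-response format on HT-1080-NT cells for 48 hours at 37 degrees C. Cell viability came from CellTiter-Glo luminescence; curves were classified by r2, response magnitude and activity.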
TDP1 cell CPT = DT40-hTDP1 cell growth loss with CPT | chicken DT40 Tdp1-/-;hTDP1 cells + 20 nM CPT, ATP luminescence, 48 h | Potency, µM (series often up to 46.2 µM), hits mostly inhibitors | hit rate 12% among 420,000; note: nearly all actives have a fitted effect of over 55% in size
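Chicken DT40 Tdp1-/- cells complemented with human TDP1, 400 cells/well, exposed to compounds plus 20 nM camptothecin for at least 48 h at 37 C; viability read as ATP content by CellTiter-Glo luminescence.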
IL-1B inflam inh = inhibitors of inflammasome signaling (IL-1 beta secretion); THP-1 LPS/ATP IL-1B secretion, AlphaLISA, 16 h; hits give low values; activity change, % at 57.5 µM; hit rate 4.7% among 360,000; in the data active = activity change below about -50%; inconclusive = mostly about -30% to -49%
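Secreted IL-1B measured by AlphaLISA bead assay after 16 h compound exposure of THP-1 cells; compounds (final up to 57.5 uM) added 1 h before LPS (250 ng/mL) and ATP (1.25 mM) stimulation; lower signal means less secretion.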
TDP1 cell noCPT = qHTS for Inhibitors of human tyrosyl-DNA phosphodiesterase 1 (TDP1): qHTS in cells in absence of CPT; hit rate 15% among 420,000; DT40 Tdp1-/- hTDP1 cells, no CPT, ATP luminescence, 48 h; AID 686978, 2013; Potency, µM (series often up to 46.2 µM), actives largely listed as inhibitors; note: nearly all actives have a fitted effect of over 55% in size
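Chicken DT40 Tdp1-/- cells stably complemented with human TDP1 were seeded at 400 cells/well with DMSO in place of 20 nM camptothecin. After compound pinning, cells grew at least 48 hr at 37 °C; viability read by CellTiter-Glo luminescence.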
HT1080 IDH1KD tx = HT-1080 IDH1 knockdown cell toxicity (counter line); HT-1080 IDH1 knockdown viability, ATP luminescence, 48 h; Potency, µM (doses to about 46.1 µM), hits mostly cytotoxic; hit rate 2% among 360,000
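IDH1KD HT-1080 cells, 750/well, RPMI + 5% FBS; compound pinned after 2 h settling; 48 h, 37 °C; CellTiter-Glo luminescence; % activity normalised to DMSO and no-cell wells; curves fitted, classed by r2 and efficacy.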
Of the large screens only hits and unclear results are named; the others gave an inactive call. Shown are actives, neighbours in structure and some others; about 19% of the full set was active somewhere. Unless noted, calls come from the whole dose curve; as a rule, active = well fitted curve in the direction sought with a large enough effect; inconclusive = small, poorly fitted or top-dose-only effect, or another doubt; inactive = no such curve, though single readings can be large; an effect the other way counts as inactive or inconclusive.

Cc1[nH]c(=O)[nH]c(=O)c1S(=O)(=O)N1CCCC(C(=O)N2CCN(c3ccccc3Cl)CC2)C1 (stereo not given)	none
Cc1ccc2c(C)c(C(=O)N(Cc3ccncc3)CC3CCCO3)oc2c1C (stereo not given)	TDP1 cell CPT 25.9µM, TDP1 cell noCPT 20.6µM
OCn1ncn(-c2ccccc2)c1=S	none
COc1ccccc1-c1nc(S(=O)(=O)c2ccc(Cl)cc2)c(N(C)C)o1	none
CCN(CC)CC(C)CNC(=O)CN1C(=O)CSc2ccc(S(=O)(=O)N3CCOCC3)cc21 (stereo not given)	none
CCc1nn(CC(=O)N2CC(C)CC(C)C2)c(=O)c2cccn12 (stereo not given)	none
CC(OC(=O)CCC1CCCC1)C(=O)Nc1ccccc1[N+](=O)[O-] (stereo not given)	none
CC(Oc1cccc(Cl)c1)C(=O)Nc1cc(Cl)ccc1N1CCOCC1 (stereo not given)	TDP1 cell CPT 21µM, TDP1 cell noCPT inconclusive
CCCCCCN1CCN(C2CN(Cc3ccc([N+](=O)[O-])cc3)S(=O)(=O)C2)CC1 (stereo not given)	TDP1 cell CPT inconclusive, TDP1 cell noCPT inconclusive
O=C(CCS(=O)(=O)c1ccc(F)cc1)Nc1nnc(-c2ccco2)o1	TDP1 cell CPT inconclusive, TDP1 cell noCPT inconclusive
COC(=O)c1cccc(NC(=O)CCNC(=O)c2ccco2)c1	IL-1B inflam inh -100.8
CC(C)(C)c1csc(NC(=O)c2cccs2)n1	IL-1B inflam inh inconclusive
CC(=O)c1c(C)cc(C)c(CSc2nc(C)cc(=O)[nH]2)c1C	HT1080NT lethal inconclusive, TDP1 cell CPT inconclusive, TDP1 cell noCPT inconclusive, HT1080 IDH1KD tx inconclusive
CCN1CCCC1CNC(=O)c1ccc2c(c1)N(Cc1ccccc1F)C(=O)c1ccccc1S2(=O)=O (stereo not given)	none
Oc1ccc(N=Nc2n[nH]c(-c3ccc(Cl)cc3)n2)cc1	TDP1 cell CPT inconclusive, TDP1 cell noCPT 16µM
COc1cccc2ccc(CC(O)(c3ccccc3)c3ccccc3)nc12	TDP1 cell CPT inconclusive, TDP1 cell noCPT 26µM
CCCCC	none (no result: HT1080NT lethal, IL-1B inflam inh, HT1080 IDH1KD tx)
COc1nnc(-c2ccc(N3CCCCC3)c(N)c2)c2ccccc12	TDP1 cell CPT 7.3µM, IL-1B inflam inh inconclusive, TDP1 cell noCPT 8.2µM
CC(C)N1CCc2[nH]c(=S)[nH]c(=O)c2C1	TDP1 cell CPT inconclusive, TDP1 cell noCPT 16µM
O=C(NC1CCCCC1)C(c1ccc2ncccc2c1)N(Cc1ccc2c(c1)OCO2)C(=O)c1cccs1 (stereo not given)	HT1080NT lethal inconclusive, TDP1 cell CPT 18µM, IL-1B inflam inh -69, TDP1 cell noCPT inconclusive, HT1080 IDH1KD tx inconclusive
COc1ccccc1C(=O)NC(=O)CSc1ccc(C)c(C)c1	none
Cc1nn(C)c(C)c1/C=C/C(=O)c1ccc(Cl)cc1Cl	TDP1 cell CPT 8.2µM, IL-1B inflam inh -68, TDP1 cell noCPT 13µM
O=C1NC[C@@H](CCCCN2CCN(CCc3ccc(O)cc3)C(=O)C2=O)N(CCc2ccc(O)cc2)C1=O	none
Cc1ccc(C(=O)OCC(=O)N2C(C)CCCC2C)cc1S(=O)(=O)N1CCCCC1 (stereo not given)	TDP1 cell CPT inconclusive, TDP1 cell noCPT inconclusive
Nc1ccccc1N=Cc1ccc(-c2cccc(Cl)c2)o1	TDP1 cell CPT 21µM, IL-1B inflam inh -82, TDP1 cell noCPT 23µM, HT1080 IDH1KD tx inconclusive
O=C1C(c2ccc(F)cc2)N(CCc2ccccc2)C(=O)CN1C1CCCCCC1 (stereo not given)	TDP1 cell CPT inconclusive, TDP1 cell noCPT 13µM (no result: HT1080NT lethal, IL-1B inflam inh, HT1080 IDH1KD tx)
O=C(N/N=C/c1ccc([N+](=O)[O-])cc1)c1[nH]ncc1Br	none
CCOc1ccc(NC(=O)c2ccc(Cl)c(NC(=O)c3ccco3)c2)cc1	none
CCC[C@H]1CN(c2ccc(Br)cc2)C(=O)[C@@H]1CC(=O)Nc1ccc(OC)cc1	TDP1 cell CPT inconclusive, IL-1B inflam inh inconclusive, TDP1 cell noCPT 16.4µM
COc1cc(C(=O)N(Cc2ccc(N(C)C)cc2)CC2CCCO2)cc(OC)c1OC (stereo not given)	TDP1 cell noCPT inconclusive (no result: HT1080NT lethal, IL-1B inflam inh, HT1080 IDH1KD tx)
